Test results reported in PubChem BioAssay AID651598 (Sanford-Burnham Center for Chemical Genomics, 2012).
Where “and” joins values, the source holds several entries; their conditions need not be identical. Identical values can stand only once.

Target: Apelin receptor (Homo sapiens) (UniProt P35414)
Assay: apelin receptor (APJ) antagonists, SAR follow-up, counter-screen for CXCR6 antagonist project, cell-based, beta-arrestin, DiscoveRx, panel, CHO-K1 (AID 651598)
Details: CHO-K1 PathHunter beta-arrestin luminescence, antagonist mode; run 3, at 80 µM (top of the series)

Apelin receptor (Homo sapiens), sequence (P35414 whole entry, looked up): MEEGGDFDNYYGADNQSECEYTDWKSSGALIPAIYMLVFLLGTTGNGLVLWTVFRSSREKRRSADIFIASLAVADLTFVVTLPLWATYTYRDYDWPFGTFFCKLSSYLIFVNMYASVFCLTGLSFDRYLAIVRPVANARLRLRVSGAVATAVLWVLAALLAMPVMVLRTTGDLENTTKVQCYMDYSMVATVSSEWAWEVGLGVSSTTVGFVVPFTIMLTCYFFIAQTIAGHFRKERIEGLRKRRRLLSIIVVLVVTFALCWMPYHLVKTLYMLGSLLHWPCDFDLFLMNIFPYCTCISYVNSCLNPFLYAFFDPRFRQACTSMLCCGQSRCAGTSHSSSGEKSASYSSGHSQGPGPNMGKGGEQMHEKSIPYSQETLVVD

| Structure (SMILES) | inhibition |
| --- | --- |
| COc1cc(C(=O)NC2CC3CCC(C2)N3CC(=O)Nc2ccccc2)cc(OC)c1OC (stereo not drawn) | 2.29% and 12.1% |
| COc1cc(C(=O)NC2CC3CCCC(C2)N3CC(=O)Nc2ccccc2)cc(OC)c1OC (stereo not drawn) | -24.7% and 10.7% and 13.8% |
| COc1cc(C(=O)NC2CCN(CC(=O)Nc3ccccc3)CC2)cc(OC)c1OC | 19.7% |
